Reference: PubChem BioAssay (NCI)
Compounds without any hit were thinned out: in the full panel of roughly 79,000, 15% have a hit. Active and inactive are the calls of the source. Rule as the data show it: active = growth inhibition above about 70%; inactive = the rest.

Experiments:
[1] = NCI Yeast Anticancer Drug Screen. Data for the wt1 strain (AID 149);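 also: 0% = growth of vehicle-treated wt1 cultures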; conditions: S. cerevisiae wt1 strain (SPY 50644) growth inhibition, hits give high values
In short: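 Using yeast strain wt1, compound-induced growth inhibition was determined against vehicle-treated cultures.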

[2] = NCI Yeast Anticancer Drug Screen. Data for the rad50EPP+ strain (AID 151);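 also: 0% = growth of vehicle-treated control cultures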; conditions: S. cerevisiae rad50 mutant strain, hits give high values
In short: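 Compounds were applied to the rad50EPP+ yeast strain, which bears a defined DNA repair alteration, and growth inhibition was determined relative to vehicle-treated cultures.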

[3] = NCI Yeast Anticancer Drug Screen. Data for the mgt1 strain (AID 153); conditions: S. cerevisiae mgt1 mutant growth inhibition, hits give high values
In short: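 Strain: mgt1 yeast, one of a set carrying defined DNA damage repair or cell cycle control alterations. Compound-treated growth compared with vehicle.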

[4] = NCI Yeast Anticancer Drug Screen. Data for the rad50 strain (AID 155);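 also: 0% = growth of vehicle-only cultures of the same strain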; conditions: S. cerevisiae rad50 strain growth inhibition, hits give high values
In short: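 Relative growth inhibition (compound vs vehicle) was measured in yeast with a defined repair-gene alteration.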

[5] = NCI Yeast Anticancer Drug Screen. Data for the mec2-1 strain (AID 157); conditions: S. cerevisiae mec2-1 strain, hits give high values
In short: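 Strain: mec2-1 (DNA repair/cell cycle alteration). Compound exposure, then growth measured; inhibition expressed relative to vehicle.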

[6] = NCI Yeast Anticancer Drug Screen. Data for the rad14 strain (AID 159);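 also: 0% = growth of vehicle-treated control cultures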; conditions: S. cerevisiae rad14 strain growth inhibition, hits give high values
In short: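 Screen for anticancer potential: a yeast strain altered in DNA damage repair is grown with compound, and reduced growth is quantified against vehicle controls.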

[7] = NCI Yeast Anticancer Drug Screen. Data for the sgs1 mgt1 strain (AID 161);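 also: 0% = growth of cultures given vehicle only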; conditions: S. cerevisiae sgs1 mgt1 strain, hits give high values
In short: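 Inhibition of yeast growth, normalised to vehicle-treated controls, is reported for a strain bearing genetic alterations in DNA damage repair.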

[8] = NCI Yeast Anticancer Drug Screen. Data for the CLN2oe strain (AID 163);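 also: 0% = growth of vehicle-only control cultures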; conditions: S. cerevisiae CLN2oe strain, hits give high values
In short: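 Growth of a genetically modified yeast strain is measured after compound exposure and compared with cultures given vehicle alone.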

[9] = NCI Yeast Anticancer Drug Screen. Data for the cln2 rad14 strain (AID 165);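 also: 0% = growth equal to vehicle treated cultures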; conditions: S. cerevisiae cln2 rad14 strain, hits give high values
In short: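 Compounds are applied to the cln2 rad14 yeast strain, and growth is then compared with that of vehicle-treated cultures to give inhibition.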

[10] = NCI Yeast Anticancer Drug Screen. Data for the bub3 strain (AID 167); conditions: S. cerevisiae bub3 mutant strain, hits give high values
In short: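 Screening used yeast with an engineered genetic alteration affecting cell cycle control. Compound-exposed cultures were compared with vehicle cultures, and reduced growth was taken as inhibition.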

[11] = NCI Yeast Anticancer Drug Screen. Data for the wt2 strain (AID 169);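 also: 0% = growth of vehicle-treated yeast cultures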; conditions: S. cerevisiae wt2 strain growth inhibition, hits give high values
In short: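 This strain belongs to a panel of yeast strains with defined genetic alterations in DNA damage repair or cell cycle control. Compounds are applied, and growth inhibition is measured against vehicle-treated cultures.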

[12] = NCI Yeast Anticancer Drug Screen. Data for the mlh1 strain (AID 171);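 also: 0% = growth of vehicle-treated control cultures of the same strain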; conditions: S. cerevisiae mlh1 strain growth inhibition, hits give high values
In short: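 Growth of the mutant yeast strain after compound exposure, expressed as inhibition relative to vehicle-only controls.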

[13] = NCI Yeast Anticancer Drug Screen. Data for the mlh1 rad18 strain (AID 175); conditions: S. cerevisiae mlh1 rad18 strain growth inhibition, hits give high values
In short: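 Read-out is yeast growth inhibition, calculated against vehicle-only controls. The compound was applied to a strain engineered with DNA damage repair alterations.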

[14] = NCI Yeast Anticancer Drug Screen. Data for the rad18 strain (AID 177); conditions: S. cerevisiae rad18 mutant growth inhibition, hits give high values
In short: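 Growth of the mutant yeast strain after compound exposure, normalised to vehicle-only cultures.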

[15] = NCI Yeast Anticancer Drug Screen. Data for the sgs1 strain (AID 173);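 also: 0% = growth of vehicle-only control cultures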; conditions: S. cerevisiae sgs1 mutant, hits give high values
In short: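 Growth of a yeast strain bearing a defined genetic alteration is measured after compound treatment. Inhibition is expressed relative to vehicle-only controls.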

[16] = at 5.0 µM (retest, dose inferred, filed as 0.5)
[17] = at 50.0 µM (retest, dose inferred, filed as 5.0)

Measured: growth inhibition

COc1ccc2nc3cccc([N+](=O)[O-])c3c(NCCNCCO)c2c1
active: [1]; at 100.0 µM 70% | [2]; at 33.0 µM 92% | [2]; at 100.0 µM 96% | [3]; at 100.0 µM 75% | [4]; at 3.7 µM 81% | [4]; at 11.0 µM 93% | [4]; at 33.0 µM 94% | [4]; [17] 98% | [4]; at 50.0 µM 85% | [4]; at 100.0 µM 95% | [5]; at 3.7 µM 75% | [5]; at 11.0 µM 95% | [5]; at 33.0 µM 96% | [5]; [17] 96% | [5]; at 50.0 µM 89.3% | [5]; at 100.0 µM 97% | [6]; at 1.2 µM 90% | [6]; at 3.7 µM 97% | [6]; at 11.0 µM 99% | [6]; at 33.0 µM 99% | [6]; at 100.0 µM 98% | [7]; [16] 78% | [7]; [17] 94% | [7]; at 50.0 µM 78.2% | [8]; at 100.0 µM 90% | [9]; [16] 81% | [9]; [17] 98% | [9]; at 50.0 µM 86.8% | [10]; [17] 90% | [10]; at 100.0 µM 96% | [11]; at 100.0 µM 94% | [12]; at 33.0 µM 80% | [12]; at 100.0 µM 88% | [13]; [17] 98% | [13]; at 50.0 µM 78.2% | [14]; at 1.2 µM 95% | [14]; at 3.7 µM 96% | [14]; at 11.0 µM 96% | [14]; at 33.0 µM 95% | [14]; at 100.0 µM 95%
inactive: [1]; at 1.2 µM -3% | [1]; at 3.7 µM 3% | [1]; at 11.0 µM 20% | [1]; at 33.0 µM 49% | [2]; at 1.2 µM 2% | [2]; at 3.7 µM 18% | [2]; at 11.0 µM 61% | [3]; at 1.2 µM -2% | [3]; at 3.7 µM 1% | [3]; at 11.0 µM 23% | [3]; at 33.0 µM 69% | [4]; at 1.2 µM 41% | [4]; [16] 36% | [5]; at 1.2 µM 17% | [5]; [16] 1% | [8]; at 1.2 µM -5% | [8]; at 3.7 µM -8% | [8]; at 11.0 µM -5% | [8]; at 33.0 µM 32% | [10]; at 1.2 µM -11% | [10]; at 3.7 µM -17% | [10]; [16] -31% | [10]; at 11.0 µM -11% | [10]; at 33.0 µM 36% | [10]; at 50.0 µM 67.7% | [11]; at 1.2 µM -2% | [11]; at 3.7 µM -1% | [11]; at 11.0 µM 4% | [11]; at 33.0 µM 35% | [12]; at 1.2 µM 1% | [12]; at 3.7 µM 21% | [12]; at 11.0 µM 50% | [13]; [16] 67%

CN(C)CCCn1c2c3ccccc3ccc2c2oc(=O)c3ccccc3c21
inactive: [1]; at 1.2 µM -10% | [1]; at 3.7 µM -7% | [1]; at 11.0 µM 26% | [2]; at 1.2 µM 13% | [2]; at 3.7 µM 58% | [3]; at 1.2 µM 13% | [3]; at 3.7 µM 33% | [3]; at 11.0 µM 53% | [4]; at 1.2 µM 0% | [4]; at 3.7 µM 45% | [4]; [16] 22% | [5]; at 1.2 µM 0% | [5]; at 3.7 µM 28% | [5]; [16] 21% | [5]; at 11.0 µM 48% | [6]; at 1.2 µM -6% | [6]; at 3.7 µM 10% | [6]; at 11.0 µM 30% | [8]; at 1.2 µM 3% | [8]; at 3.7 µM 14% | [8]; at 11.0 µM 44% | [9]; [16] -17% | [10]; at 1.2 µM 20% | [10]; at 3.7 µM 11% | [10]; [16] 12% | [10]; at 11.0 µM 23% | [11]; at 1.2 µM -22% | [11]; at 3.7 µM -9% | [11]; at 11.0 µM 50% | [12]; at 1.2 µM 22% | [12]; at 3.7 µM 30% | [12]; at 11.0 µM 53% | [15]; at 1.2 µM 0% | [15]; at 3.7 µM -2% | [15]; at 11.0 µM 34% | [14]; at 1.2 µM -10% | [14]; at 3.7 µM -2% | [14]; at 11.0 µM 47%
active: [1]; at 33.0 µM 84% | [1]; at 100.0 µM 97% | [2]; at 11.0 µM 95% | [2]; at 33.0 µM 98% | [2]; at 100.0 µM 98% | [3]; at 33.0 µM 92% | [3]; at 100.0 µM 98% | [4]; at 11.0 µM 91% | [4]; at 33.0 µM 97% | [4]; [17] 98% | [4]; at 50.0 µM 99% | [4]; at 100.0 µM 98% | [5]; at 33.0 µM 88% | [5]; [17] 98% | [5]; at 50.0 µM 98.8% | [5]; at 100.0 µM 96% | [6]; at 33.0 µM 83% | [6]; at 100.0 µM 98% | [8]; at 33.0 µM 86% | [8]; at 100.0 µM 97% | [9]; [17] 97% | [9]; at 50.0 µM 98.4% | [10]; at 33.0 µM 87% | [10]; [17] 98% | [10]; at 50.0 µM 99.2% | [10]; at 100.0 µM 98% | [11]; at 33.0 µM 93% | [11]; at 100.0 µM 97% | [12]; at 33.0 µM 90% | [12]; at 100.0 µM 98% | [15]; at 33.0 µM 85% | [15]; at 100.0 µM 96% | [14]; at 33.0 µM 93% | [14]; at 100.0 µM 98%

O=C(CCSC1=NCCCN1)c1ccc(F)cc1
inactive: [1]; at 1.2 µM -43% | [1]; at 3.7 µM -61% | [1]; at 11.0 µM -101% | [1]; at 33.0 µM 15% | [2]; at 1.2 µM -75% | [2]; at 3.7 µM -100% | [2]; at 11.0 µM -54% | [2]; at 33.0 µM 37% | [3]; at 1.2 µM -59% | [3]; at 3.7 µM -59% | [3]; at 11.0 µM -52% | [3]; at 33.0 µM -3% | [4]; at 1.2 µM -21% | [4]; at 3.7 µM -40% | [4]; [16] 24% | [4]; at 11.0 µM -34% | [4]; at 33.0 µM -34% | [4]; [17] 69% | [4]; at 50.0 µM 4.9% | [5]; at 1.2 µM -15% | [5]; at 3.7 µM 3% | [5]; [16] 17% | [5]; at 11.0 µM -52% | [5]; at 33.0 µM 55% | [6]; at 1.2 µM -19% | [6]; at 3.7 µM -50% | [6]; at 11.0 µM -54% | [6]; at 33.0 µM 23% | [7]; [16] 6% | [8]; at 1.2 µM -6% | [8]; at 3.7 µM -7% | [8]; at 11.0 µM -24% | [8]; at 33.0 µM 14% | [9]; [16] -3% | [9]; [17] 13% | [9]; at 50.0 µM 25.6% | [10]; at 1.2 µM -22% | [10]; at 3.7 µM -17% | [10]; [16] 12% | [10]; at 11.0 µM -23% | [10]; at 33.0 µM -26% | [10]; at 100.0 µM 68% | [12]; at 1.2 µM -32% | [12]; at 3.7 µM -73% | [12]; at 11.0 µM -23% | [12]; at 33.0 µM -13% | [15]; at 1.2 µM -41% | [15]; at 3.7 µM -52% | [15]; at 11.0 µM -58% | [15]; at 33.0 µM -29% | [13]; [16] 24% | [13]; [17] 48% | [13]; at 50.0 µM 14.9% | [14]; at 1.2 µM -13% | [14]; at 3.7 µM -23% | [14]; at 11.0 µM -22% | [14]; at 33.0 µM 21%
active: [1]; at 100.0 µM 98% | [2]; at 100.0 µM 98% | [3]; at 100.0 µM 99% | [4]; at 100.0 µM 96% | [5]; [17] 75% | [5]; at 50.0 µM 94.3% | [5]; at 100.0 µM 100% | [6]; at 100.0 µM 99% | [7]; [17] 93% | [7]; at 50.0 µM 91% | [8]; at 100.0 µM 98% | [10]; [17] 79% | [10]; at 50.0 µM 91.2% | [12]; at 100.0 µM 98% | [15]; at 100.0 µM 99% | [14]; at 100.0 µM 96%
